# RAD52 anneal inh – RAD52 (human) annealing inhibition; inhibition, % at 18.7 µM; 360,000 compounds, 0.46% hits; AID 651710; recombinant RAD52 DNA annealing, FRET fluorescence;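 active means every replicate showing at least 50% inhibition; inconclusive means mean inhibition at least 50% but not in every replicate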
# FGF22 binding – FGF22 (human) thermal shift binding. 340,000 compounds, 1.5% hits. activity (Tm shift, normalised), % at 9.99 µM. AID 651658. Q9HCT0. recombinant FGF22 thermal shift, SYPRO orange fluorescence; percent of sucrose octasulfate shift, DMSO zero;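 active means mean Tm shift, scaled 0 neutral to 100 positive control, at about 1.3% or above, every replicate too, limit read from the data; inconclusive means no clear call, values can overlap the other calls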
# ERAP1 inh – ERAP1 (human) enzyme inhibition | Q9NZ08 | recombinant ERAP1, Leu-AMC fluorescence, 60 min | inhibition, % at 10.7 µM | 340,000 compounds, 0.15% hits;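 active means mean replicate inhibition of at least 30%, or all replicates individually reaching that 30% level; inactive means mean below 30% and not every replicate reaching it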;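 further: 0% = neutral control wells and 100% = L-leucinethiol positive control wells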
# MLL AF4-AF9 inh – MLL-AF4/AF9 protein interaction inhibition | P42568 | AlphaScreen, biotin-AF4 peptide binding to FLAG-AF9 | inhibition, % at 10 µM | 350,000 compounds, 0.47% hits;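 active means every replicate reaching a set inhibition limit, whatever the replicate mean, cut at about 25% in these data; inconclusive means mean inhibition reaches that limit but some replicates miss it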;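 further: 0% = plate neutral control median and 100% = total signal loss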
# Target sequence (P42568 whole entry, looked up): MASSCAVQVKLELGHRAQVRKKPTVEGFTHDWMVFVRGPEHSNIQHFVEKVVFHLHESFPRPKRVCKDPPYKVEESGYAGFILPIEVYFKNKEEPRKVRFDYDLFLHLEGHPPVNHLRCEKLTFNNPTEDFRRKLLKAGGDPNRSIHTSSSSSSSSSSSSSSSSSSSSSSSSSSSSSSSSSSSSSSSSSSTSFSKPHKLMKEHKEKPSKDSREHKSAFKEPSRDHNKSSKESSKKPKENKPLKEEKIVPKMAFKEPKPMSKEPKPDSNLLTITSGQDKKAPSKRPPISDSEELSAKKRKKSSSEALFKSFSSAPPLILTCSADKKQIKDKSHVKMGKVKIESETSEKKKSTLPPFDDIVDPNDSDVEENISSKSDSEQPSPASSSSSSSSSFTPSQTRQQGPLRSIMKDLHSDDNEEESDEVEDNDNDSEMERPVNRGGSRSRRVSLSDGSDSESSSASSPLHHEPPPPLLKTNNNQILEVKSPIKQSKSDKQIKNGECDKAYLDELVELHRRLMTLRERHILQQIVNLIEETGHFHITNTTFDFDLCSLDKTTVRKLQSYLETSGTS
# DENV2 CPE – protects cells from dengue virus 2 cytopathic effect; DENV2-infected cells, cytopathic effect rescue, plate reader; CPE inhibition, % at 9.99 µM; 350,000 compounds, 1.7% hits; AID 651640; in the data active means CPE inhibition above about 20%, passing the limit was not always enough; inconclusive means no clear call, values can overlap the other calls; tested in BHK-21 cells;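 further: 0% = median of neutral control wells and 100% = median of positive control wells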
# RAD52 DNA ctr – DNA binding artifact in RAD52 counter-screen. shares compounds with RAD52 anneal inh. Salmon sperm DNA/acridine orange FP displacement. 1,000 compounds, 8% hits. AC50, µM;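 active means fitted half-maximal concentration for signal loss at or below twice the highest dose tested, in every separate run, actives reach about 64 µM in these data; inconclusive means runs disagree, or flat partial signal loss, or poor fit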
# Starred values were filed as active, the others as inactive; i = inactive; ? = inconclusive; nt = not tested or not shown. Rows were chosen to be rich in hits. Some 4% of all compounds tested hit in one or more screens of this group.
SMILES,RAD52 anneal inh,FGF22 binding,ERAP1 inh,MLL AF4-AF9 inh,DENV2 CPE,RAD52 DNA ctr
C[C@H]1CN([C@@H](C)CO)C(=O)c2cc(-c3cccc(C#N)c3)cnc2O[C@@H]1CN(C)C(=O)c1cnccn1,-2.2,0.2,nt,-1.0,-2.5,nt
C[C@H](CO)N1C[C@H](C)[C@H](CN(C)S(=O)(=O)c2cccc(F)c2)Oc2ncc(-c3cccc(F)c3)cc2C1=O,8.4,0.1,-2.3,0.3,?,nt
Cc1ccc(C)c(NC(=O)C2CCCN(S(=O)(=O)c3ccc4[nH]c(=O)ccc4c3)C2)c1 (stereo not drawn),-9.0,0.0,-4.8,0.0,-5.0,nt
C/C=C/c1ccc([C@H]2[C@H]3CN(C(=O)Nc4ccc(OC)cc4)CC(=O)N3[C@H]2CO)cc1,-15.7,nt,2.6,2.0,?,nt
CCN(CC)CCNc1ccc(C)c2sc3ccc(O)cc3c(=O)c12,75.7*,-0.4,14.5,50.3*,12.0,10.1µM*
OC(CON=C1c2ccccc2-c2ccccc21)CN1CCNCC1 (stereo not drawn),69.6*,0.2,7.8,12.7,-1.7,i
COc1ccccc1S(=O)(=O)N[C@H]1CC[C@H](CCNC(=O)C2CC2)O[C@@H]1CO,-3.7,0.1,1.6,-0.9,-1.4,nt
NC(N)=N/N=C/c1ccc(OCc2ccccc2Cl)cc1,27.0,-0.2,-102.9,14.0,-2.4,i
CN1CCC(N(C)C(=O)/C=C/c2cn(-c3ccccc3)nc2-c2cccs2)CC1,71.0*,-0.5,0.0,19.2,nt,i
C[C@@H]1CN([C@H](C)CO)C(=O)c2ccccc2-c2ccccc2CO[C@@H]1CN(C)S(=O)(=O)c1cccc(C#N)c1,7.6,0.0,-0.8,-0.5,-2.0,nt
COc1cccc2c3cccc(OC)c3c3[nH]cnc3c12,85.8*,-0.4,27.9,-0.4,17.6,i
CNC[C@H]1Oc2ccc(N)cc2C(=O)N([C@@H](C)CO)C[C@@H]1C,7.3,-0.3,0.1,-17.2,-4.5,nt
CC(C)(C)S(=O)N1Cc2cc(C(=O)NCCCN3CCOCC3)nc(-c3cccc(-c4cc5ccccc5o4)c3)c2[C@@H]1CCO (stereo partly drawn),-3.5,-0.1,4.3,2.7,15.6,i
C=CCNc1nc(NCc2cccc(OC)c2)c2sc(-c3ccccc3)cc2n1,82.7*,0.1,10.2,-0.2,11.0,i
CN1CCN(c2ccc(NC(=O)c3ccc(-c4ccccc4F)o3)cc2)CC1,10.3,-0.2,-0.4,6.7,1.7,i
O=C(CC1CC1)N1CC2(C1)[C@H](c1ccccc1)[C@@H](CO)N2CC1CCOCC1,7.9,-0.5,0.2,-1.4,-9.2,nt
Cc1cc(N2CCC(N(C)C3CCCC3)CC2)nc2cc(O)ccc12,103.0*,0.3,21.3,1.4,?,i
C[C@H](CO)N1C[C@H](C)[C@@H](CN(C)S(=O)(=O)c2cccs2)OCCCC[C@H](C)Oc2ccc(NC(=O)c3ccncc3)cc2C1=O,-19.4,-0.3,0.7,-0.4,1.5,nt
CCN1CCN(C(=O)C2CCN(c3nnc(-n4c(C)ccc4C)s3)CC2)CC1,57.8*,0.1,nt,6.4,-3.1,i
O=C(C[C@@H]1C[C@H]2c3cc(NC(=O)Nc4ccccc4F)ccc3O[C@H]2[C@H](CO)O1)NC1CCCC1,6.2,-0.2,-6.1,-4.5,-11.4,nt
C#CCOCCOCCOCCNc1nc(N2CCN(C(=O)[C@H]([C@@H](C)CC)n3cc([C@@H](N)CO)nn3)CC2)nc(N2CCN(C(=O)[C@H](CCCCN)n3cc([C@@H](N)C(C)CC)nn3)CC2)n1 (stereo partly drawn),57.4*,-0.2,-7.9,16.8,-7.7,i
COc1ccc(S(=O)(=O)N2CCCCC2)cc1NC(=O)Cc1cccc(C(F)(F)F)c1,-0.6,0.0,-8.3,-1.0,0.6,nt
CCN(CC)CCNC(=O)C(=O)NCC1OCCN1S(=O)(=O)c1cccs1 (stereo not drawn),53.8*,0.1,-4.9,18.4,-0.4,i
CC(=O)N1[C@H](C(=O)NC2Cc3ccccc3C2)[C@@H](CO)[C@@H]2Cn3c(ccc(-c4ccncc4)c3=O)[C@@H]21,-9.9,0.1,2.1,0.9,0.7,nt
CCN(CC)CCN(C(=O)C1=COCCO1)c1nc2c(OC)ccc(OC)c2s1,88.1*,0.0,-3.1,5.1,-2.3,i
CCOc1ccc2c(C)nc(NC3=NC(C)(C)C=C(C)N3)nc2c1,91.1*,nt,-7.4,nt,nt,i
CCC(C)(C)c1ccc(OCCCC[n+]2cccc(C)c2)c(C(C)(C)CC)c1,76.4*,0.1,13.2,12.5,-9.6,i
CCCC1=Nc2cc(C(=O)NCCCN3CCN(C)CC3)ccc2Sc2ccccc21,47.2,-0.2,0.2,16.9,-3.7,nt
COc1cc(OC)cc(C2=Cc3ccccc3C(CC(C)=O)N2c2ccc(C#CC3(N)CCCCC3)cc2)c1 (stereo not drawn),90.8*,-0.2,0.8,11.7,-9.4,i
CCOc1ccc(CCN2C(=S)N([C@@H](Cc3ccc(O)cc3)CN3CCC[C@@H]3CN3C(=S)NC[C@@H]3Cc3ccccc3)C[C@@H]2CC(C)C)cc1,51.4*,-0.1,nt,1.7,-0.4,i
